These results are taken from PubChem BioAssay (NCI).

The panel holds about 83,000 compounds, 20% with a hit somewhere; the sample as a whole holds those more often.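 In brief: 96-well plates, 48 h treatment, single concentration, percent growth endpoint.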 Active and inactive are the calls of the source.

The subject of the test is HOP-62 NSCLC. Put plainly: NCI-60 one-dose screen, 48 h (100 = growth as untreated, 0 = no growth, -100 = all killed). The note with it: 10 µM unless noted. As for the experimental part:
Growth inhibition of the HOP-62 human Non-Small Cell Lung tumor cell line is measured as a screen for anti-cancer activity. Cells are grown in 96 well plates and exposed to the test compound for 48 hours. Compounds are tested at a single concentration, which is 10^-5 M for most compounds. The reported endpoint is percent growth (GI% or GIPRCNT), where numbers from 0 - 100% represent growth inhibition, and numbers from -100% - 0 represent cell death. For example, a value of 40 represents 60% growth inhibition. A value of 0 means no net growth occurred over the course of the experiment. A value of -40 indicates 40% of cells at the beginning of the experiment died by the end of the experiment. A value of -100 means all cells are dead at the end of the experiment.
NCI-60 Human Tumor Cell Lines Screen was performed using the standard one-dose NCI protocol, which is described in more detail at https://dtp.cancer.gov/discovery_development/nci-60/default.htm.
Compounds with GIPRCNT values below 10 were considered active. Activity score was based on GIPRCNT using the following formula: […]
Score is 0 for GIPRCNT values of 100 or above, 50 for GIPRCNT values of 0, and 100 for GIPRCNT values of -100.
As for `COc1ncnc2c(-c3ccccc3)cn(COCc3ccccc3)c12`, the growth is 75.6% (inactive).
Consider `O=C1COCCN1c1ccc(NCc2cn(Cc3ccc(F)cc3)c3ccccc23)cc1`, for which the growth was 62.5% (inactive).
Turning to `Cc1cc2c(C(C)C)c(O)c(O)c(C=NCc3ccoc3)c2c(O)c1-c1c(C)cc2c(C(C)C)c(O)c(O)c(C=NCc3ccco3)c2c1O`, the growth was 53.3% (inactive).
Take `C[C@H]1[C@H](C)CC[C@]2(COC(=O)CCC(=O)O)CC[C@]3(C)C(=CC[C@@H]4[C@@]5(C)CCCNC(C)(C)[C@@H]5CC[C@]43C)[C@H]12`: the growth was 49.1% [100 µM] (inactive).
Regarding `CCOC(=O)C(=Cc1ccccc1[N+](=O)[O-])C(=O)OCC`, the growth is 27.3% (inactive).
With `C=C(C)[C@@H]1CC[C@]2(C(=O)OC)CC[C@]3(C)[C@H](CC[C@@H]4[C@@](C)(CCc5nn[nH]n5)[C@H](C(=C)C)CC[C@]43C)[C@@H]12`, the growth is -72.7% [100 µM] (active).
`Cc1ccc(S(=O)(=O)Oc2ccc([N+](=O)[O-])cc2[N+](=O)[O-])cc1`: the growth is 115% (inactive).
In the case of `CCn1cc(-c2ccnc(NCCNS(=O)(=O)c3ccc(Br)cc3)c2)c(-c2cccc(OC)c2)n1`, the growth was 81.4% (inactive).
The figure for `ClC1=C(Cl)C(Cl)=C(Cl)C1=Cc1ccccc1` is -32.7% (active); for `C[C@H]1[C@H](C)CC[C@]2(C(=O)O)CC[C@]3(C)C(=CC[C@@H]4[C@@]5(C)C/C(=C/c6cccnc6)[C@H](O)C(C)(C)[C@@H]5CC[C@]43C)[C@H]12` it is -29.1% [100 µM] (active); for `C[C@@H]1C[C@H]2C(=O)O[C@@H](C)[C@H](NC(=O)[C@H](Cc3cc(F)cc(F)c3)NC(=O)Nc3ccc(C4CC4)cc3F)C(=O)N3CCC[C@H]3C(=O)N3CCCC[C@H]3C(=O)N[C@@H](C)C(=O)N2C1` it is 27.8% (inactive).
The result for `O=C1/C(=C\c2cccn2Cc2ccccc2)c2ccccc2N1c1c(Cl)cccc1Cl` reads 77.2% (inactive); that for `C#C[C@]1(O)CC[C@H]2[C@@H]3CC=C4c5nc(Nc6ccccc6[N+](=O)[O-])sc5CC[C@]4(C)[C@H]3CC[C@@]21C`, 69.2% (inactive); that for `CC[C@]12C=CCN3CC[C@@]4(c5ccc(OC)cc5N(C)[C@H]4[C@@](O)(C(=O)OC)[C@@H]1OC(=O)CCC(=O)O[C@H]1CC[C@H]4[C@@H]5CCC6=CC(=O)CC[C@@H]6[C@H]5CC[C@]14C)[C@@H]32`, 21.9% [100 µM] (inactive).
The result for `O=[N+]([O-])c1ccc(O)c(-c2nc3ccccc3s2)c1` reads 88.8% (inactive); that for `COc1ccc(-c2cc(-c3ccc(OC)c(OC)c3)nc(SCCCCCC(=O)NO)n2)cc1`, 60.3% (inactive); that for `O=C1NC(=O)c2cc([N+](=O)[O-])cc3cccc1c23`, 121% (inactive).
Consider `Cc1cc(NN=C(c2ccc(O)cc2)c2ccc(O)cc2)c([N+](=O)[O-])cc1[N+](=O)[O-]`, for which the growth was 54.2% (inactive).
For `C=C(C)[C@@H]1CC[C@]2(C)[C@H](CC=C3[C@@H]4[C@@H](C)[C@H](C)CC[C@]4(C(N)=O)CC[C@]32C)[C@@]1(C)CCC#N`, the growth was -1.03% [100 µM] (active).
The figure for `CC(C)CCSC1=CC(=O)c2ccccc2C1=O` is 78.4% (inactive).
`Cn1cc(-c2nnc(-c3cn(C)c4ncc(Br)cc34)o2)c2ccccc21`: the growth is 82.5% (inactive).
For `C#C[C@]1(O)CC[C@H]2[C@@H]3CC=C4c5nc(Nc6ccc(OC)cc6OC)sc5CC[C@]4(C)[C@H]3CC[C@@]21C`, the growth was -11.5% (active).
`Cn1cc(-c2nnc(-c3cn(C)c4ncc(Br)cc34)s2)c2cc(Br)ccc21`: the growth is 93.1% (inactive).
For the compound `COc1cccc(-c2[nH]c(=S)ncc2C(=O)c2ccccc2)c1`, the growth was 78.8% (inactive).
`COC(=O)C(=Cc1ccccc1[N+](=O)[O-])C(=O)OC`: the growth is 104% (inactive).
Turning to `CCOC(=O)CCC[P+](c1ccccc1)(c1ccccc1)c1ccccc1`, the growth was 99.8% (inactive).
On to `CCOC(=O)C(C(C)=O)c1nc2sc3cc(Cl)c(Cl)cc3n2c(=O)c1C#N` (stereo not given), for which the growth was 109% (inactive).
Turning to `COc1cc(C)cc2oc3oc(=O)c(C(=O)c4cc5cc(Br)ccc5o4)cc3c(=O)c12`, the growth was 104% (inactive).
Regarding `O=C(O)c1cn(C2CC2)c2cc(N3CCN(Cc4c(O)ccc5ccccc45)CC3)c(F)cc2c1=O`, the growth is -41.1% (active).
With `CC(C)[C@H]1COC(=O)N1[C@@H]1C(=O)N([C@@H](CCC(=O)N2CCN(C3CCCC3)CC2)C(=O)N[C@@H]2CCCc3ccccc32)[C@@H]1/C=C/c1cccc(Cl)c1`, the growth was 79% (inactive).
Regarding `COc1ccc(C(=O)CSc2nccc(Nc3ccc(C(=O)O)cc3)n2)cc1`, the growth was 99.7% (inactive).
Take `O=C(Nc1cc(-c2cccnc2)nc(NCCCN2CCOCC2)n1)c1cc(Br)cc(C(F)(F)F)c1`: the growth was 69.4% (inactive).
For the compound `COC(=O)c1cc(O)c2c(c1C(=O)OC)C[C@H]1[C@@H]3CC=C4C[C@@H](O)CC[C@]4(C)[C@H]3CC[C@]21C`, the growth was 20.4% (inactive).
For the compound `CN(C)C(=S)Sc1ccc([N+](=O)[O-])cc1[N+](=O)[O-]`, the growth was 71.1% (inactive).
On to `COc1ccc2c(c1)C(C)Cc1c(ncnc1-n1cnc3ccccc31)N2C` (stereo not given), for which the growth was 24.1% (inactive).
The figure for `CCN(CC)CCCC(C)Nc1ccnc2cc(Cl)c(SCc3ccccc3)cc12` (stereo not given) is -72.2% (active); for `Cc1ccc(NCCN2CCCCC2)c2c(=O)c3ccccc3sc12` it is 55.6% (inactive).
With `CC[C@]1(O)CC2CN(CCc3c([nH]c4ccccc34)[C@@](C(=O)OC)(c3cc4c(cc3OC)N(C=O)[C@H]3[C@@](O)(C(=O)OC)[C@H](OC(C)=O)[C@]5(CC)C=CCN6CC[C@]43[C@@H]65)C2)C1` (stereo not given in full), the growth was 16.9% (inactive).
The figure for `CC1Cc2c(ncnc2-n2cnc3ccccc32)N(C)c2ccccc21` (stereo not given) is 32.3% (inactive); for `Cc1c(Cn2cc(COc3ccc(Br)cc3)nn2)c(C)c(Cn2cc(COc3ccc(Br)cc3)nn2)c(C)c1Cn1cc(COc2ccc(Br)cc2)nn1` it is 84% (inactive).
